Tg IFNy HTS = T. gondii growth inhibition with IFN-gamma, primary screen, cell-based; Toxoplasma gondii growth in IFN-gamma-treated host cells; active compounds read low; activity change, negative = inhibition, % (no concentration beside the values); hit rate 3.8% among 69,000; in the data active means activity change below about -70%, passing the limit was not always enough;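 further: host cells are HeLa cells infected with Toxoplasma gondii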
Numbers without * were called inactive; i = inactive. Shown is part of a subset that was picked to be rich in hits.

SMILES | Tg IFNy HTS
CCOc1ccc(C(=O)NCCc2csc(-c3ccc(C(F)(F)F)cc3)n2)cc1 | i
CCN(Cc1cnn(C)c1)C(=O)c1cc(Cn2ccnc2C(C)C)[nH]n1 | 6.0
CC(NC(=O)c1nc(Nc2ccccc2)c2ccccc2n1)c1ccccc1 (configuration not stated) | -40.2
Oc1c(Cl)c2nc3ccccc3nc2c2ccccc12 | -104.7*
CCn1ncc2c1C(COC)N(C(=O)/C=C/c1cccs1)CC2 (configuration not stated) | -40.9
CC(C)CCN1c2nc(Nc3cc(F)c(O)c(F)c3)ncc2N(C)C(=O)C1C (configuration not stated) | -83.6*
CN1C[C@H](NC(=O)c2cccc(-n3cccn3)c2)C[C@H]1CO | -4.2
Cc1nn(C)c(Oc2ccc(Cl)cc2)c1CN1CC[C@H](CO)[C@@H](O)C1 | -13.5
CCCCOc1ccccc1-c1cc2c(=O)n(Cc3nc(-c4cccc(Cl)c4)oc3C)ccn2n1 | -17.7
C[C@@H]1CN([C@@H](C)CO)S(=O)(=O)c2ccc(C#Cc3ccccc3F)cc2O[C@H]1CN(C)C(=O)Cc1cccnc1 | -90.3*
CSc1sc(C(=O)NC(=O)NCc2cccnc2)c(C)c1-c1ccno1 | -65.3
Cc1cc2c(cc1CN1CCC(CNC(=O)C3CNC3)C1)OCCO2 (configuration not stated) | 9.9
CCCn1ccnc1CN1CCCC(c2nn(C)c(=O)n2CC)C1 (configuration not stated) | 3.6
C[C@@H]1CN([C@@H](C)CO)S(=O)(=O)c2ccc(C#CCC3CCCC3)cc2O[C@H]1CN(C)C(=O)c1cnccn1 | -61.6
Cc1cccnc1CC(C)Nc1cc(N2CCOCC2)nc(N)n1 (configuration not stated) | 5.6
COCCN(Cc1cccs1)Cc1coc2ccc(C)cc2c1=O | -5.8
CCN(C(=O)CCc1nc(-c2ccccc2F)no1)C1CCOC(C)(C)C1 (configuration not stated) | -0.5
Cc1cc(C(=O)Nc2ccc3c(c2)CCC(=O)N3)no1 | 31.0
COc1ccc2[nH]c(=O)c(CNc3c(C)cccc3C)cc2c1 | 0.7
O=C1CCCc2c1[nH]c1ccc(-c3ccccc3CO)cc21 | -74.8*
COC(=O)CN1CCN(C(=O)c2ccc3cccc(F)c3n2)C(C)C1=O (configuration not stated) | 2.6
CC(C)(C)c1ccc(-c2nc(-c3ccc(Cl)cc3)no2)cc1 | -22.9
Nc1nc(=S)c2ncn([C@@H]3O[C@H](CO)[C@@H](O)[C@H]3O)c2[nH]1 | -77.5*
Clc1ccc(OCCCCn2nnc3ccccc32)cc1 | -42.4
COc1ccc(-c2cc(-c3ccccc3)nc(N)c2C#N)cc1OC | 18.6
SMILES | Tg IFNy HTS
Cc1nccn1CC1CCCN(Cc2ccc3cccc(F)c3n2)C1 (configuration not stated) | -4.9
Cc1ccc(/C=C/C(=O)N2CCC(c3nc(C(=O)N4CCCC4)c(C)o3)CC2)cc1 | -14.0
Cc1nc(OCC(=O)Nc2cc(Cl)ccc2C)c2ccccc2n1 | -7.7
COC(=O)CN(C)Cc1cccc(C(=O)Nc2cccc(F)c2F)c1 | 5.9
CC(C)N(Cc1cnn(C)c1)C(=O)c1ncc[nH]1 | 11.8
Cc1ccc(CN2CCC[C@@]3(C(=O)N(C)C)CN(Cc4cnn(C)c4)C[C@H]3C2)s1 | 2.4
CCOc1ccc(S(=O)(=O)N2CCC[C@@H]2C(=O)NCCc2csc(-c3ccccc3)n2)cc1 | -24.3
CCN1C(=O)N(C2Cc3ccccc3C2)C(=O)C12CCN(Cc1ccc(Oc3ncccn3)cc1)CC2 | -7.7
CC(C)C(NC1C=CS(=O)(=O)C1)C(=O)N[C@@H]1CCC(=O)N[C@H]1C1CC=CCC1 (some centres not stated) | -18.5
Cc1ccccc1C1CCN(CCNC(=O)c2cn(-c3ccccc3)nn2)C1 (configuration not stated) | -11.3
Cc1ccc(N2CC[C@H]3OCC[C@]3(C(=O)N(C)C)C2)nn1 | 0.7
COc1ccc(-c2nnc(-c3nc(NC4CCCCC4)c4ccccc4n3)o2)cc1 | -23.4
C=CCn1c(=O)c(-c2nc(-c3ccc(C)c(C)c3)no2)c(O)c2ccccc21 | 39.5
CSC1SCC2C(=O)N(C)C(C(C)C)C(=O)OCC(NC(=O)c3cnc4ccccc4n3)C(=O)NC(C)C(=O)N(C)C1C(=O)N(C)C(C(C)C)C(=O)OCC(NC(=O)c1cnc3ccccc3n1)C(=O)NC(C)C(=O)N2C (configuration not stated) | -76.6*
O=C(Nc1cccc2ccccc12)OC1CCS(=O)(=O)C1 (configuration not stated) | 27.7
COc1ccc(-c2nc(NCCN3CCC(C)CC3)c3ccccc3n2)cc1 | -57.1
COC(=O)c1c(NCCc2c[nH]c3ccccc23)c2cc(F)ccc2[nH]c1=O | -99.4*
Clc1ccc(NCn2nnc3ccccc32)cc1 | 89.9
C=CCn1cc([C@@H]2C[C@H](NC(C)=O)C[C@H](c3cc(F)cc(F)c3)O2)cn1 | -44.1
Fc1ccccc1CNc1nc(-c2nnc(-c3ccccc3)o2)nc2ccccc12 | -75.8*
COc1ccc(OC)c(Nc2ncnc3ccc(Br)cc23)c1 | -46.7
CCNc1ccnc(N2CCN(Cc3ccc4c(c3)OCO4)CC2)n1 | -12.8
Cc1ncc(C(=O)N2CCCC(CCc3ccc(F)cc3)C2)s1 (configuration not stated) | -14.3
Cc1oc(C2CCN(S(=O)(=O)c3cc(F)ccc3F)CC2)nc1C(=O)N1CCCC1 | -13.1
CS(=O)(=O)N1CC(C(=O)Nc2nc(-c3ccccn3)cs2)Oc2ccccc21 (configuration not stated) | -101.3*
SMILES | Tg IFNy HTS
Cc1nc(CN2CCOCC3(CNCCO3)C2)cs1 (configuration not stated) | -89.8*
COc1ccc(OC)c(CNc2nc(-c3nnc(-c4cccc(C)c4)o3)nc3ccccc23)c1 | -93.3*
Cc1ccc(-c2nc(Cn3c(C)nc4onc(C)c4c3=O)c(C)o2)cc1 | 30.9
O=C(Oc1cccc2cccnc12)C(c1ccccc1)c1ccccc1 | -0.4
COc1cccc(OC)c1C(=O)c1ccncc1 | -23.8
Cn1nccc1CN1CC[C@@H]2OCCN(S(C)(=O)=O)[C@@H]2C1 | -40.0
COc1ccc(C(=O)Nc2cc(C(F)(F)F)ccc2OCC2CCCO2)cc1OC (configuration not stated) | -10.3
Clc1ccc(Nc2nc3nonc3nc2Nc2ccc(Cl)cc2)cc1 | -103.2*
CC(C)Nc1ncc(-c2cccs2)c(-c2cccnc2)n1 | -4.0
CCNC(=O)c1ccnc(N2CCC(CO)(Cc3ccccc3Cl)CC2)c1 | -32.5
Cc1ccc(CN2CCOC3(CCN(c4ncccn4)CC3)C2)cc1 | -46.7
CCN1CCOC2(CCN(C(=O)c3ccsc3)CC2)c2ccccc21 | -12.7
Fc1ccc(C(c2ccccc2)(c2ccccc2F)n2ccnc2)cc1 (configuration not stated) | -70.9*
